# Measurements as given in PubChem BioAssay AID1159580 (chemical genetic matrix, 2015).
# Several values for one entry are separate records, joined by “and”; a condition that tells them apart may be missing. Identical values can stand only once. Among all 5,500 compounds or so, about 2,000 (36%) were called active. About 18% were inconclusive and are not listed. Some of the results follow. Values without a mark were called inactive. Rule as the data show it: active = normalized growth mostly below about 0.91 (no sharp cut-off); inconclusive = no clear call, values can overlap the other calls; inactive = mostly above about 0.92.
# Experiment: chemical genetic growth profiling, strain panel (AID 1159580);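 also: tested at 20 µM; growth read once vehicle control cultures reached saturation at 30 °C; 1 = growth at the plate median or of vehicle wells; lower values mean less growth of the strain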
# Conditions: S. cerevisiae deletion strains, growth OD
smiles,measurement,setting,value
CC(=O)O[C@@H]1C=C[C@@]2(C)C(C[C@@H](OC(C)=O)[C@@]3(C)C4=CC(=O)O[C@@H](c5ccoc5)[C@]4(C)CCC23)C1(C)C (stereo partly specified),normalized growth,"locus YAL013W, strain DEP1, active compounds read low",1.01
same,normalized growth,"locus YAL021C, strain ccr4, active compounds read low",1
same,normalized growth,"locus YAL026C, strain drs2, active compounds read low",0.985
same,normalized growth,"locus YAL030W, strain snc1, active compounds read low",0.99
same,normalized growth,"locus YBL061C, strain skt5, active compounds read low",0.992
same,normalized growth,"locus YBR009C, strain hhf1, active compounds read low",1
same,normalized growth,"locus YBR021W, strain FUR4, active compounds read low",1.03
same,normalized growth,"locus YBR023C, strain chs3, active compounds read low",1.01
same,normalized growth,"locus YBR171W, strain sec66, active compounds read low",0.994
same,normalized growth,"locus YBR229C, strain ROT2, active compounds read low",1.02
same,normalized growth,"locus YBR231C, strain swc5, active compounds read low",0.99
same,normalized growth,"locus YBR279W, strain paf1, active compounds read low",1
same,normalized growth,"locus YCL011C, strain gbp2, active compounds read low",0.982
same,normalized growth,"locus YCL016C, strain dcc1, active compounds read low",0.975
same,normalized growth,"locus YCL029C, strain bik1, active compounds read low",0.0759 (active)
same,normalized growth,"locus YCL061C, strain MRC1, active compounds read low",0.997
same,normalized growth,"locus YCL069W, strain vba3, active compounds read low",1.02
same,normalized growth,"locus YCR088W, strain abp1, active compounds read low",1.01
same,normalized growth,"locus YDL005C, strain med2, active compounds read low",0.984
same,normalized growth,"locus YDL035C, strain GPR1, active compounds read low",0.991
same,normalized growth,"locus YDL040C, strain nat1, active compounds read low",0.993
same,normalized growth,"locus YDL074C, strain BRE1, active compounds read low",0.964
same,normalized growth,"locus YDL101C, strain DUN1, active compounds read low",0.998
same,normalized growth,"locus YDL134C, strain PPH21, active compounds read low",1
same,normalized growth,"locus YDL185W, strain tfp1, active compounds read low",0.0668 (active)
same,normalized growth,"locus YDL192W, strain arf1, active compounds read low",0.0652 (active)
same,normalized growth,"locus YDR001C, strain nth1, active compounds read low",0.993
same,normalized growth,"locus YDR069C, strain doa4, active compounds read low",0.996
same,normalized growth,"locus YDR101C, strain arx1, active compounds read low",0.0671 (active)
same,normalized growth,"locus YDR137W, strain rgp1, active compounds read low",0.946
same,normalized growth,"locus YDR150W, strain NUM1, active compounds read low",1.01
same,normalized growth,"locus YDR159W, strain sac3, active compounds read low",0.979
same,normalized growth,"locus YDR162C, strain NBP2, active compounds read low",0.964
same,normalized growth,"locus YDR195W, strain ref2",0.975
same,normalized growth,"locus YDR297W, strain sur2, active compounds read low",0.981
same,normalized growth,"locus YDR318W, strain mcm21, active compounds read low",0.0639 (active)
same,normalized growth,"locus YDR334W, strain swr1, active compounds read low",0.988
same,normalized growth,"locus YDR335W, strain msn5, active compounds read low",0.986
same,normalized growth,"locus YDR388W, active compounds read low",0.0562 (active)
same,normalized growth,"locus YDR392W, strain spt3, active compounds read low",0.951
same,normalized growth,"locus YDR502C, strain sam2, active compounds read low",0.0613 (active)
same,normalized growth,"locus YEL003W, strain gim4, active compounds read low",0.997
same,normalized growth,"locus YEL037C, strain rad23, active compounds read low",1
same,normalized growth,"locus YEL061C, strain CIN8 (second series), active compounds read low",0.992
same,normalized growth,"locus YEL061C, strain CIN8, active compounds read low",1.02
same,normalized growth,"locus YER015W, strain faa2, active compounds read low",0.991
same,normalized growth,"locus YER016W, strain bim1, active compounds read low",1.01
same,normalized growth,"locus YER110C, active compounds read low",0.0742 (active)
same,normalized growth,"locus YER111C, strain swi4, active compounds read low",1
same,normalized growth,"locus YER155C, strain BEM2 (second series), active compounds read low",1.01
same,normalized growth,"locus YER155C, strain BEM2, active compounds read low",1.01
same,normalized growth,"locus YER167W, strain BCK2, active compounds read low",1.01
same,normalized growth,"locus YFR010W, strain ubp6, active compounds read low",1.01
same,normalized growth,"locus YGL078C, strain dbp3, active compounds read low",0.0566 (active)
same,normalized growth,"locus YGL086W, strain mad1, active compounds read low",0.0536 (active)
same,normalized growth,"locus YGL167C, strain pmr1, active compounds read low",0.988
same,normalized growth,"locus YGL173C, strain kem1, active compounds read low",1.02
same,normalized growth,"locus YGL227W, strain vid30, active compounds read low",1
same,normalized growth,"locus YGL240W, strain doc1, active compounds read low",1
same,normalized growth,"locus YGL248W, strain PDE1, active compounds read low",1.02
same,normalized growth,"locus YGL253W, strain hxk2, active compounds read low",0.971
same,normalized growth,"locus YGR078C, strain PAC10, active compounds read low",1.02
same,normalized growth,"locus YGR135W, strain pre9, active compounds read low",0.0645 (active)
same,normalized growth,"locus YGR229C, strain SMI1, active compounds read low",0.98
same,normalized growth,"locus YGR252W, strain gcn5, active compounds read low",0.164 (active)
same,normalized growth,"locus YHR013C, strain ard1, active compounds read low",0.973
same,normalized growth,"locus YHR027C, strain rpn1, active compounds read low",0.983
same,normalized growth,"locus YHR030C, strain SLT2, active compounds read low",1.02 and 0.986
same,normalized growth,"locus YHR079C, strain IRE1 (second series), active compounds read low",0.0734 (active)
same,normalized growth,"locus YHR079C, strain IRE1, active compounds read low",0.986
same,normalized growth,"locus YHR094C, strain hxt1, active compounds read low",0.0578 (active)
same,normalized growth,"locus YHR129C, strain ARP1, active compounds read low",1.01
same,normalized growth,"locus YHR142W, strain chs7, active compounds read low",0.965
same,normalized growth,"locus YHR200W, strain rpn10, active compounds read low",0.0597 (active)
same,normalized growth,"locus YIL066C, strain RNR3, active compounds read low",1.02
same,normalized growth,"locus YIL073C, strain SPO22, active compounds read low",1.03
same,normalized growth,"locus YIL125W, strain kgd1, active compounds read low",0.0589 (active)
same,normalized growth,"locus YIR030C, strain dcg1, active compounds read low",0.0619 (active)
same,normalized growth,"locus YJL092W, strain hpr5, active compounds read low",0.987
same,normalized growth,"locus YJL095W, strain BCK1 (second series), active compounds read low",0.974
same,normalized growth,"locus YJL095W, strain BCK1, active compounds read low",0.979 and 0.982
same,normalized growth,"locus YJL115W, strain asf1, active compounds read low",0.99
same,normalized growth,"locus YJL129C, strain trk1, active compounds read low",0.959
same,normalized growth,"locus YJL134W, strain LCB3, active compounds read low",1.02
same,normalized growth,"locus YJL154C, strain vps35, active compounds read low",0.989
same,normalized growth,"locus YJL164C, strain tpk1, active compounds read low",1
same,normalized growth,"locus YJL166W, strain qcr8, active compounds read low",1
same,normalized growth,"locus YJL168C, strain set2, active compounds read low",0.0579 (active)
same,normalized growth,"locus YJL187C, strain SWE1 (second series), active compounds read low",1
same,normalized growth,"locus YJL187C, strain SWE1, active compounds read low",0.994
same,normalized growth,"locus YJR043C, strain POL32, active compounds read low",1.04
